# USP8 inh – inhibitors of human USP8 deubiquitinase. purified USP8, Ub-rhodamine cleavage fluorescence, 30 min. P40818. hit rate 4.2% among 47,000. inhibition, % at 20 µM
# USP10 inh – inhibitors of human USP10 deubiquitinase. Q14694. purified USP10, Ub-rhodamine fluorescence, 60 min. inhibition, % at 20 µM. hit rate 1.1% among 47,000
# USP30 block – human USP30 deubiquitinase inhibition; purified USP30, Ub-rhodamine cleavage fluorescence; inhibition, % at 25 µM; Q70CQ3; AID 1645860; hit rate 5.3% among 47,000
# USP28 inh – blocks human USP28 ubiquitin-rhodamine cleavage; inhibition, % at 25 µM; hit rate 3% among 47,000; purified USP28, Ub-rhodamine cleavage fluorescence, 30 min; AID 1645857; Q96RU2
# Target sequence (Q96RU2 whole entry, looked up): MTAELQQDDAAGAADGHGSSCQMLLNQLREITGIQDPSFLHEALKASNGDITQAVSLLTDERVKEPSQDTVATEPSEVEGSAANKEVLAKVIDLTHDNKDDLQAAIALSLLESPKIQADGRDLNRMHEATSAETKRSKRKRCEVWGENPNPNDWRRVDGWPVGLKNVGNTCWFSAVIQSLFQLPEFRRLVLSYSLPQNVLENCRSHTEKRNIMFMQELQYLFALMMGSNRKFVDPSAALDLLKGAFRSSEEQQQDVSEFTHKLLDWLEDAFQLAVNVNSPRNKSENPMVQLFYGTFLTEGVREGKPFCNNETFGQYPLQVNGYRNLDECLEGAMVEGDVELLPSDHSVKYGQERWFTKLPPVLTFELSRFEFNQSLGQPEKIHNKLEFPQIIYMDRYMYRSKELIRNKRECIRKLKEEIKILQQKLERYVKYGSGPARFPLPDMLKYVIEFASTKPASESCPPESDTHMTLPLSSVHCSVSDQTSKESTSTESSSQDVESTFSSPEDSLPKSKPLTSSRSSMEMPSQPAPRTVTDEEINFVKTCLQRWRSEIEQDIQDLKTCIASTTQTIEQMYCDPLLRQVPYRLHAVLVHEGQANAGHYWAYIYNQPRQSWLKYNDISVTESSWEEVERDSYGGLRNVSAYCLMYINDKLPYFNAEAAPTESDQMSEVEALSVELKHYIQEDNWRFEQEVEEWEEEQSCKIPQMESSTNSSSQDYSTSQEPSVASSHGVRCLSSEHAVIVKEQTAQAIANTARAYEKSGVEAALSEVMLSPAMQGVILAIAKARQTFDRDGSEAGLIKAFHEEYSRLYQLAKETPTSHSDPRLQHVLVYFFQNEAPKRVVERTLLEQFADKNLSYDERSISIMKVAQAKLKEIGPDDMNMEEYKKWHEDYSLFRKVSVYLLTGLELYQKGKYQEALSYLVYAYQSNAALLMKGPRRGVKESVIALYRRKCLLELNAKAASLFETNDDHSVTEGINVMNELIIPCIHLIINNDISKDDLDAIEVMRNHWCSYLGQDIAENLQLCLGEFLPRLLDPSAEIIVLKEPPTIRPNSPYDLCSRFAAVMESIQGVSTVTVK
# USP17 inh – blocks human USP17 ubiquitin-rhodamine cleavage; purified USP17, Ub-rhodamine cleavage fluorescence, 3 h; inhibition, % at 50 µM; hit rate 6.5% among 47,000
# * marks the source's active call; other numbers are inactive results; . = no result shown. Compounds with a hit are over-represented: about 13% of the library has one in this group of screens. Rule as the data show it: active = inhibition above about 30%; inactive = the rest.
SMILES,USP8 inh,USP10 inh,USP30 block,USP28 inh,USP17 inh
Cc1ccccc1OCCC(=O)NC(c1ccccc1)c1ccccc1,12.4,-0.3,21.1,9.7,32.0*
O=C(NC1CCCCC1)c1cc2c(cn1)[nH]c1ccccc12,-161.1,0.6,-35.7,59.3*,-38.5
CCc1nc(N)n(CC(=O)N2CCCc3ccccc32)c(=O)c1C,21.6,0.4,53.7*,17.8,75.6*
Cc1ccc(Cn2cc(SCC(=O)Nc3ccc(F)cc3F)c3ccccc32)cc1,2.3,5.9,21.5,5.5,31.8*
O=C(C1CCOC1)N1CCC2(CC1)CN(c1cccnc1)c1ccccc12 (stereo not drawn),-13.1,1.4,49.3*,26.3,.
Cc1ccccc1NC(=O)C1CCCN(S(=O)(=O)Cc2ccccc2)C1 (stereo not drawn),10.5,1.3,23.0,10.5,31.7*
Cc1cc(N2CCC(C)CC2)nc2ccc(NC(=O)C3CC3)cc12,11.0,-2.7,-5.3,21.2,-13.9
O=C(NC1CCc2nc(C(F)(F)F)cn2C1)c1ccncc1 (stereo not drawn),-0.1,-0.8,11.6,0.1,-5.4
Cc1sc2nc(C(C)C)n(C3CCN(C(=O)C4CCCO4)CC3)c(=O)c2c1C (stereo not drawn),-30.1,-1.0,0.0,-4.4,-5.1
CC1=C(c2ccc(Cl)cc2)S(=O)(=O)NC1=NCC(=O)Nc1ccc(F)cc1,23.0,3.3,43.6*,7.1,64.1*
Fc1ccc(OCc2nc(-c3cccc(-c4ccn[nH]4)c3)no2)cc1,33.0*,17.0,38.5*,52.4*,80.0*
CN(C)S(=O)(=O)c1ccc(C(=O)Nc2cccc(C(=O)N3CCOCC3)c2)cc1,-0.7,-0.3,-16.4,-14.6,.
O=C1c2c(O)c(Cl)cc3c2[C@@]2(Oc4ccc(O)c5c4[C@]3(O2)[C@@H]2O[C@@H]2C5=O)[C@@H]2O[C@H]12,27.1,39.9*,44.1*,90.2*,80.1*
O=C(O)c1cnn2c3c(cnc12)CCCCCC3,-0.9,-0.4,1.8,7.2,-4.6
COc1ccc(N2CCN(C(=O)CCCCCn3c(=O)[nH]c4ccccc4c3=O)CC2)cc1,-6.0,1.2,23.1,9.5,7.7
Cc1ccc(CN2CC(=O)N3Cc4[nH]c5ccccc5c4C[C@@H]3C2=O)cc1,-6.5,-9.5,-9.7,-1.7,-2.3
O=C(Nc1ccncc1)c1ncoc1-c1cccc(Cl)c1,5.7,1.0,65.7*,2.3,7.2
Cn1ncc2c1C(COCC1CC1)N(C(=O)c1ccccn1)CC2 (stereo not drawn),-42.7,-3.9,-24.2,-15.0,-7.4
O=C(Nc1ccccc1)C1Nc2ccccc2S(=O)(=O)N1 (stereo not drawn),-4.2,-1.4,0.8,-8.5,-2.8
CN1CCN(Cc2nc(-c3ccc(N4CCCCC4)nc3)no2)CC1,-0.1,-3.9,32.8*,9.6,-2.0
O=C(Nc1cc(S(=O)(=O)Nc2ccccc2Cl)ccc1N1CCCCC1)c1cnccn1,-56.1,4.0,-51.1,-5.0,-38.7
COc1ccccc1NCc1nc2nc(C)cc(C)n2n1,-24.6,-0.5,-24.3,-6.3,-10.8
CN1C(=O)COc2ccccc2CCCC[C@@H]2[C@H]1CCCN2S(=O)(=O)N1CCOCC1,7.7,-4.5,30.6*,16.5,3.0
O=C(c1cc2ccccc2o1)[C@@H]1[C@@H]2CCCN2[C@]2(C(=O)Nc3c(Cl)cccc32)[C@@]12C(=O)Nc1ccccc12,-7.2,-7.4,-83.0,-12.4,-9.3
Cc1nc(-c2ccccn2)cc(N2CCC3(CC2)OCCO3)n1,-22.3,0.0,24.2,0.0,-4.6
SMILES,USP8 inh,USP10 inh,USP30 block,USP28 inh,USP17 inh
COc1ccccc1CNC(=O)c1noc2c1CCc1sccc1-2,4.9,6.1,30.1*,28.9,26.1
O=C(NC1CC2(CCOCC2)Oc2ccccc21)c1cnccn1 (stereo not drawn),5.8,1.3,12.3,-4.8,-0.7
O=c1oc2ccccc2c(N2CCN(c3ccccn3)CC2)c1CN1CCCC1,-6.0,1.1,-5.7,-14.3,-8.1
O=c1[nH]c(-c2cccnc2)nc2c1CCN(Cc1[nH]c3ccccc3c1Cl)C2,36.9*,0.1,-17.6,-12.9,21.3
COc1ccc(C2C3=C(CC(c4ccco4)CC3=O)Nc3ccccc3N2C(=O)C(F)(F)F)cc1 (stereo not drawn),13.9,6.1,-8.6,-0.2,-0.2
CCc1ccc(NC(=O)CSc2nc3nccnc3c(=O)n2Cc2ccc(F)cc2)cc1,44.1*,21.1,-1.2,-8.5,6.8
Cc1nn(-c2ccccc2)c2nc(C3CCN(C(=O)c4n[nH]c5c4CCC5)CC3)ccc12,17.9,12.0,38.0*,10.1,15.3
CC(=O)N1CC(C(=O)NCc2ccc3c(c2)OCO3)C1,-16.1,5.9,27.5,8.6,1.9
O=S(=O)(c1ccc(-c2noc(COc3ccccc3)n2)cc1)N1CCOCC1,-0.5,-0.8,-7.6,-19.1,13.9
COc1ccc(C)cc1N(C)C(=O)c1noc2c1CCc1sccc1-2,9.9,2.0,30.4*,22.4,20.9
CCOc1ccc(-n2c(C)c(C)c3c2ncn2nc(-c4ccccn4)nc32)cc1,0.7,-2.4,9.5,5.8,2.6
Cc1ccc(NC(=O)c2ccccc2)c(=O)n1CC(=O)N1CCN(c2ccccc2F)CC1,27.3,-2.7,30.1*,8.6,.
Cc1ccc(N2CC(C(=O)N3CCC(c4noc(-c5ccccc5)n4)CC3)CC2=O)cc1C (stereo not drawn),23.3,3.1,20.9,8.0,9.1
O=C(CN1CCCN(Cc2ccccc2)S1(=O)=O)Nc1ccc(F)cc1,23.7,0.7,33.0*,16.7,21.4
Cc1ccc(NC(=O)Cc2nc(-c3cccnc3)n[nH]2)cc1C,-0.5,-3.2,-6.3,3.4,-12.7
Cc1cc2c(cc1S(=O)(=O)N1CCCC(C)C1)OCC(=O)N2 (stereo not drawn),0.9,4.8,.,.,40.7*
CC(C)c1cc(Nc2cccc(F)c2)n2nc(-c3cccnc3)nc2n1,15.5,-0.1,53.1*,6.1,34.3*
O=c1c2ccccc2c2ccccc2c(=O)n1-c1ccc2c(c1)OCO2,12.6,2.4,5.6,2.7,7.4
N#Cc1ccc(Cl)cc1NC(=O)COC(=O)c1n[nH]c2ccccc12,34.3*,-8.6,-73.5,-10.3,-12.5
O=C(Nc1ccc2ccccc2n1)c1ccc(Cl)cc1,59.2*,11.8,62.5*,12.4,30.1*
CCc1ccc(NC(=O)COC(=O)c2n[nH]c3ccccc23)cc1,28.0,6.4,27.6,43.3*,71.2*
CCOCC1CN(S(=O)(=O)c2ccccc2)Cc2ccnn2C1 (stereo not drawn),-34.7,-1.8,5.8,-3.1,.
CC(NCCc1ccc(Cl)cc1)c1nc2scc(-c3ccccc3)c2c(=O)[nH]1 (stereo not drawn),-16.7,5.3,-24.4,-3.7,35.0*
Cc1cc(O)c2c3c(c(O)c4c(c13)O[C@@H](C)C4(C)C)C(=O)C2=O,-140.1,-2.1,0.0,30.6*,83.4*
CCCCCCCCCCCC(O)CC(=O)N[C@@H](CC(C)C)C(=O)N[C@H](CCC(=O)O)C(=O)N[C@H]1C(=O)N[C@H]([C@@H](C)CC)C(=O)NC(CC(C)C)C(=O)N[C@H](CO)C(=O)N[C@@H](CC(C)C)C(=O)N[C@@H](CC(C)C)C(=O)N[C@H](CO)C(=O)N[C@@H](C(C)C)C(=O)O[C@@H]1C (stereo partly drawn),34.9*,35.2*,-15.5,42.8*,51.5*
O=S1(=O)[C@@H]2CCNCC[C@@H]2CN1CCc1ccccc1,2.6,1.6,.,.,-1.4
Cc1cccc(C(=O)N(Cc2nc3nc(C)cc(=O)n3[nH]2)c2ccccc2)c1,-4.1,1.5,-7.3,0.1,-0.3

# Screening results as filed in PubChem BioAssay.
